# Activity calls are given as the source filed them. How the source made its calls: active means hit-call score of the fitted dose curve at least 0.9, where 1 is the maximum; inactive means score below 0.9.
# Assay: CCTE_Harrill_HTTr_Apoptosis_MCF7: CCTE's 6-hour Apoptosis Assessment for the High-Throughput Transcriptomics (HTTr) Platform, in MCF-7 cells cultured in DMEM + 10% fetal bovine serum, Harrill Lab (AID 2284011)
# How it was run: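 High-content imaging of CellEvent Caspase 3/7 Green signal follows a six-hour exposure, with eight concentrations per chemical. MCF-7 cells grown in DMEM plus 10% fetal bovine serum; activity fitted in both directions against DMSO.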
Compound,outcome,AC50
COc1ccccc1N,inactive,–
Brc1c(Br)c(Br)c(Oc2c(Br)c(Br)c(Br)c(Br)c2Br)c(Br)c1Br,inactive,–
OC[C@@H](O)[C@H]1O[C@@H]2O[C@H](C(Cl)(Cl)Cl)O[C@@H]2[C@H]1O,inactive,–
CCCSP(=S)(OCC)Oc1ccc(Cl)cc1Cl (stereo unspecified),inactive,–
COCCl,inactive,–
CCOCn1c(-c2ccc(Cl)cc2)c(C#N)c(Br)c1C(F)(F)F,inactive,–
CC(C)=CC1C(C(=O)OCc2cccc(Oc3ccccc3)c2)C1(C)C (stereo unspecified),inactive,–
Clc1cccc(Cl)c1,inactive,–
C[C@H]1C(=O)O[C@@H]2CCN3CC=C(COC(=O)[C@](C)(O)[C@]1(C)O)[C@H]23,inactive,–
O=C(NC(=O)c1c(F)cccc1F)Nc1ccc(Cl)cc1,inactive,–
Cc1cccc(C)c1NC(=O)CN1CCCC1=O,inactive,–
O=CCCl,inactive,–
O=S1(=O)OC(c2cc(Br)c(O)c(Br)c2)(c2cc(Br)c(O)c(Br)c2)c2ccccc21,inactive,–
C1CCC(C2CCCCC2)CC1,inactive,–
O=C1C=CC(=O)c2ccccc21,–,60.4 µM (active)
CCOC(=O)OC1=C(c2cc(C)ccc2C)C(=O)NC12CCC(OC)CC2 (stereo unspecified),inactive,–
O=C1C[C@@H]2OCC=C3CN4CC[C@]56c7ccccc7N1[C@H]5[C@H]2[C@H]3C[C@H]46,inactive,–
Cc1cc(SCc2sc(-c3ccc(C(F)(F)F)c(F)c3)nc2C)ccc1OCC(=O)O,inactive,–
Cc1cc(Cl)ccc1N,inactive,–
CCOC(=O)c1ccccc1S(=O)(=O)NC(=O)Nc1nc(Cl)cc(OC)n1,inactive,–
O=[N+]([O-])c1ccc(Cl)c([N+](=O)[O-])c1,inactive,–

# From PubChem BioAssay (EPA / NIEHS)
